Assay results: PubChem BioAssay (NCI)
About 83,000 compounds went through this panel and 20% of them were active in at least one assay; those are over-represented in the sample as a whole.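 Testing used 96-well plates and a 48-hour single-concentration exposure. Example: -40 means 40% of the starting cells died.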 Unmarked numbers belong to inactive results. Calls of active or inactive are those of the source. How the source made its calls: active means growth percent below 10; inactive means the rest.

Key:
Assay in all cases: NCI-60 one-dose screen, 48 h (100 = growth as untreated, 0 = no growth, -100 = all killed)
Settings in all cases: 10 µM unless noted
DU-145 prostate = system: DU-145 prostate
K-562 leukemia = system: K-562 leukemia
MALME-3M melanoma = system: MALME-3M melanoma
MDA-MB-231 breast = system: MDA-MB-231 breast
SF-268 CNS = system: SF-268 CNS
SF-295 CNS = system: SF-295 CNS
SF-539 CNS = system: SF-539 CNS
UACC-257 melanoma = system: UACC-257 melanoma
M14 melanoma = system: M14 melanoma
HCT-15 colon = system: HCT-15 colon
HT29 colon = system: HT29 colon
SNB-75 CNS = system: SNB-75 CNS
SNB-19 CNS = system: SNB-19 CNS
U251 CNS = system: U251 CNS
PC-3 prostate = system: PC-3 prostate
SK-MEL-5 melanoma = system: SK-MEL-5 melanoma
UACC-62 melanoma = system: UACC-62 melanoma
LOX IMVI melanoma = system: LOX IMVI melanoma
SK-MEL-28 melanoma = system: SK-MEL-28 melanoma
RXF 393 renal = system: RXF 393 renal

SMILES	growth (DU-145 prostate)	growth (K-562 leukemia)	growth (MALME-3M melanoma)	growth (MDA-MB-231 breast)	growth (SF-268 CNS)	growth (SF-295 CNS)	growth (SF-539 CNS)	growth (UACC-257 melanoma)	growth (M14 melanoma)	growth (HCT-15 colon)	growth (HT29 colon)	growth (SNB-75 CNS)	growth (SNB-19 CNS)	growth (U251 CNS)	growth (PC-3 prostate)	growth (SK-MEL-5 melanoma)	growth (UACC-62 melanoma)	growth (LOX IMVI melanoma)	growth (SK-MEL-28 melanoma)	growth (RXF 393 renal) [%]
O=C(Nc1ccccc1F)Nc1ccccc1Cl	103%	55.8%	74%	85.8%	91%	81.4%	91%	96.1%	100%	106%	91%	85.7%	97.1%	92.3%	108%	84%	73.2%	93.3%	96.9%	
CCOc1ccc(Cc2nccc3cc(OCC)c(OCC)cc23)cc1OCC	77.2%	14.3%	80.2%	53.2%	78%	28%	65.9%	69%	70.8%	59.8%	25.2%	99.6%	62.5%	62.8%	52.9%	47.1%	50.7%	53.8%	91.7%	
Cc1cc(NCCN(C(C)C)C(C)C)nc(/N=C(\N)Nc2ccc(Cl)c(C(F)(F)F)c2)n1	-29.5% (active)	-100% (active)	-74.5% (active)	-65.1% (active)	-85% (active)	-77.8% (active)	-97.8% (active)	-95.3% (active)	-89.8% (active)	-56.2% (active)	-86.6% (active)	-100% (active)	-83.3% (active)	-84.4% (active)	-94% (active)	-91.5% (active)	-91.6% (active)	-70.6% (active)	-87.2% (active)	
Clc1ccc(CN2COc3c(ccc4cccnc34)C2)cc1Cl	6.34% (active)	-34.2% (active)	-11.3% (active)	19.7%	-3.19% (active)	-18.6% (active)	-36.7% (active)	-35.1% (active)	-3.94% (active)	16.3%		9.33% (active)	18.5%	9.29% (active)	27.9%	-1% (active)	-38% (active)	2.29% (active)	33.5%	
CC(CN(C)C)CN1c2ccccc2CCc2ccccc21 (configuration not stated)	106%	65.4%	88.8%	85.9%	93%	87.5%	90.5%	105%	52.3%	89.9%	56.7%	66.9%	96.8%	85.6%	66.7%	77.9%	77.1%	74.5%	84.9%	
Cc1cccc(NC(=O)CCc2ccc(N3C(N)=NC(N)=NC3(C)C)cc2)c1	50.9%	23.3%	47.2%	63.4%	33.8%	64.9%	23.9%	28.2%	64.8%	103%	17.1%	60.2%	37%	36.9%	10.5%	26.9%	24.6%	18.7%	69.9%	
CCC1CN2C(=N1)c1ccccc1-c1cc(Cl)ccc12 (configuration not stated)	17.4%	2.32% (active)	-4.57% (active)	47.9%	25%	12%	17%	-28.8% (active)	21.7%	18.3%	5.27% (active)	42.6%	26.2%	14.8%	21.6%	-5.14% (active)	3.38% (active)	2.76% (active)	70.7%	
COc1ccc(-c2c(NC(=O)Nc3ccc(Cl)c(C(F)(F)F)c3)cnn2-c2ccc(S(N)(=O)=O)cc2)cc1	53.5%	11.7%	34.2%	52.7%	37.5%	38.6%	35.2%	34.9%	14.7%	68.3%	24.8%	65.7%	21.5%	15.6%	9.52% (active)	27%	41.2%	37.6%	42.2%	
Nc1c(C(=O)O)[nH]c(=O)[nH]c1=O	110%	86.9%	110%		98.7%	99.7%	103%	75.7%	103%	104%	92.7%	98%	104%	91.9%		103%	89%	97.6%		93.5
CC1(C)N=C(N)N=C(N)N1c1cccc(CCCCc2ccccc2)c1	31.1%	-44.7% (active)	-1.54% (active)	45.4%	10.8%	3.96% (active)	4.72% (active)	-34.8% (active)	6.98% (active)	37.1%	-5.08% (active)	-5.66% (active)	17.2%	11.5%	-30% (active)	-96.7% (active)	-9.07% (active)	13.2%		
O=C(NC(=S)Nc1ccc(Cl)cc1)c1ccccc1	103%	73.2%	112%	96.3%	114%	85.5%	103%	97%	100%	93.6%	87%	94.9%	105%	96.4%	105%	102%		106%	96.2%	
Cc1[nH]n(C(=O)c2ccncc2)c(=O)c1N=Nc1ccc(S(=O)(=O)Nc2ccncn2)cc1	126%	55.3%	124%	103%	95.5%	134%	107%	-1.41% (active)	106%	112%	109%	93.9%	105%	105%	100%	106%	98.8%	93.6%	112%	
CC1=C[S+](c2ccccc2)c2cccc3cc4ccccc4c1c23 (configuration not stated)	-10.8% (active)	-27.2% (active)	-41.2% (active)	-10.4% (active)	-38.7% (active)	-0.638% (active)	-88.2% (active)	-88.8% (active)	-64.4% (active)	7.56% (active)	0.469% (active)	-91.1% (active)	-93.6% (active)	-81% (active)	1.38% (active)	-86.7% (active)	-85.2% (active)	8.36% (active)		
CC(C)(C)C(=O)/C=c1/[nH]c(=O)/c(=C/c2ccccc2O)s1	78.6%		66.4%	58.1%	61%	60.6%	60.1%	82.1%	30.4%	33.8%	72.2%	66.5%	66.5%	27.8%	53.4%	42%	58.3%	40%	69.6%	62.7
Nc1nc(Cl)c2c(C(F)(F)F)cn(CC3CCNCC3)c2n1	109%		101%	54.2%	96.2%	105%	107%	83.8%	57.3%	35.6%	19.7%	97.6%	61.5%	45%	93.2%	94.9%	86.8%	-12.9% (active)	83.6%	52.9
COc1ccccc1S(=O)(=O)Nc1ccc2c3c(cc(-c4cnn(C)c4)nc13)C(=O)N2C	64.2%		51.2%	40.7%	59.8%	35.1%	34.6%	44.8%	42.6%	27.6%	18%	26.6%	50%	52%	42.1%	29.5%	18.2%	10.4%	63.1%	40.2
COc1ccc(C2CC(c3cc(Cl)c(C)cc3OC)=NN2c2ccc(S(N)(=O)=O)cc2)cc1OC (configuration not stated)	106%		101%	84.6%	90.1%	123%	103%	87.2%	81.8%	75.9%	78.7%	83.6%	101%	78.4%	52.3%	84.6%	65.1%	77.9%	108%	77.7
